Where “and” joins values, the source holds several entries; their conditions need not be identical. Equal values may be shown once. Some structures have more than one record in an assay (separate samples or runs), and their calls can disagree. Calls of active or inactive are those of the source. The calls were made as follows: active = hit-call score of the fitted dose curve at least 0.9, where 1 is the maximum; inconclusive = response in the unintended direction; inactive = score below 0.9.
target: Estrogen receptor (Homo sapiens) (UniProt P03372); assay: OT_ERa_GFPERaERE_0120: Odyssey Thera (OT) 2-hour HeLa Transcription Induction Assay for Estrogen Receptor (AID 2283382)
Sequence (P03372 whole entry, looked up): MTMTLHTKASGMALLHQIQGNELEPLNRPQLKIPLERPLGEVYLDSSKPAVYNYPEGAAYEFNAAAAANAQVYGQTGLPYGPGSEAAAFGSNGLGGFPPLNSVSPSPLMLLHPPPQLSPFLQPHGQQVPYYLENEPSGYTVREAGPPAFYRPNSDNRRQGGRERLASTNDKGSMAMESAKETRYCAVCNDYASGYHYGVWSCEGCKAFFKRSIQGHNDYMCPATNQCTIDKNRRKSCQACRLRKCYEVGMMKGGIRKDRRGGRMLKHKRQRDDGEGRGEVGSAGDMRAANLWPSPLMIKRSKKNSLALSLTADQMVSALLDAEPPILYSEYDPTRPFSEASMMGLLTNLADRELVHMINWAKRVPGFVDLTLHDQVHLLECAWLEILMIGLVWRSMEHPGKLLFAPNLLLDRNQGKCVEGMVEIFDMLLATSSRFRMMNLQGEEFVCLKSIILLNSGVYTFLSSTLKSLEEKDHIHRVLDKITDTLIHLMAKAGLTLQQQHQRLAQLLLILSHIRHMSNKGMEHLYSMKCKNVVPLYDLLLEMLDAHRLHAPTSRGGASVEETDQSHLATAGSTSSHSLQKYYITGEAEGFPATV
Description: OT_ERa_GFPERaERE_0120 is a cell-based, single-readout assay that uses HeLa, a human cervix cell line, with measurements taken at 2 hours after chemical dosing in a 384-well plate.OT_ERa_GFPERaERE_0120 is one of one assay component(s) measured or calculated from the OT_ERa_GFPERaERE_0120 assay. It is designed to make measurements of fluorescent protein induction, a form of inducible reporter, as detected with optical microscopy: fluorescence microscopy signals by Microscopy technology.Data from the assay component OT_ERa_GFPERaERE_0120 was analyzed into 1 assay endpoint. This assay endpoint, OT_ERa_EREGFP_0120, was analyzed in the positive analysis fitting direction relative to DMSO as the negative control and baseline of activity. Using a type of inducible reporter, measures of receptor for gain-of-signal activity can be used to understand the reporter gene at the pathway-level as they relate to the gene ESR1. Furthermore, this assay endpoint can be referred to as a primary readout, because the performed assay has only produced 1 assay endpoint. To generalize the intended target to other relatable targets, this assay endpoint is annotated to the nuclear receptor intended target family, where the subfamily is steroidal.
All assay endpoints are quantified using high content image analysis algorithms.

SMILES | outcome | AC50
CCCCCCCCCCCCN1CCCC1=O | inactive | 
CCCCC(CC)COC(=O)CCCCC(=O)OCc1ccccc1 (stereo not given) | inactive | 
OC1CCC(C2CCCCC2)CC1 (stereo not given) | inactive | 
CCCCOCCO | inactive | 
Cc1cc(C)c(O)c(C)c1 | inactive | 
OC1CCCCC1 | inactive | 
c1ccc2c(c1)ccc1ccccc12 | inactive | 
CC(=O)CC(C)(C)O | inactive | 
Nc1cccc2c(N)cccc12 | inactive | 
OCCC(F)(F)C(F)(F)C(F)(F)C(F)(F)C(F)(F)C(F)(F)C(F)(F)C(F)(F)F |  | 3.54 µM (active)
Oc1cccc(O)c1 | inactive | 
CC(C)(C)c1cc(C(C)(C)C)c(O)c(C(C)(C)C)c1 | inactive | 
COCC(C)OCC(C)O (stereo not given) | inactive | 
C[C@@H]1C[C@H]2[C@@H]3CCC4=CC(=O)C=C[C@]4(C)[C@@]3(F)[C@@H](O)C[C@]2(C)[C@@]1(O)C(=O)COP(=O)(O)O | inactive | 
CN1CCC[C@H]1c1cccnc1 | inactive | 
COc1ccc([N+](=O)[O-])cc1N | inactive | 
CCCCCCC(=O)O | inactive | 
CC(=O)NC1(c2cccc(F)c2)CCN(CC[C@@]2(c3ccc(Cl)c(Cl)c3)CN(c3ccccc3)C(=O)CO2)CC1 |  | 62.3 µM (active)
CCC(C)(C)C1CCC(O)CC1 (stereo not given) | inactive | 27.5 µM (active) and 24.4 µM (active)

SMILES | outcome | AC50
CCCCCCCCCCCCc1ccccc1S(=O)(=O)O |  | 94.4 µM (active)
CCCCCCCCCCCCCCCS(=O)(=O)Oc1ccccc1 | inactive | 
O=C(O)c1ccccc1C(c1ccc(O)cc1)c1ccc(O)cc1 | inactive | 
CN1CCN(c2ccccc2/C=C2\SCCN(c3ccc(Cl)c(Cl)c3)C2=O)CC1 |  | 68.3 µM (active)
COC(=O)CCCCC(=O)OC | inactive | 
CC(C)CCCCCCOC(=O)CCCCC(=O)OCCCCCCC(C)C | inactive | 
CCCCCCCCCCCCCC[N+](C)(C)C |  | 69.9 µM (active)
CCCCC(CC)COC(=O)CCCCC(=O)OCC(CC)CCCC (stereo not given) | inactive | 
CCCCCCCCOC(=O)CCCCCCCCC(=O)OCCCCCCCC | inactive | 
CC(O)CO (stereo not given) | inactive | 
c1ccc2cc3c(ccc4ccccc43)cc2c1 | inactive | 59.4 µM (active)
CN(C)C=O | inactive | 
Cc1cc(CCN2CCN(c3nsc4ccccc34)CC2)cc2c1NC(=O)CC2(C)C |  | 15.3 µM (active)
CC(C)(C)c1cccc(C(C)(C)C)c1O | inactive | 
CC[C@H](C)[C@@H](C(=O)O)n1sc2ccccc2c1=O | inactive | 
NC(=O)N1C(=O)C(C(=O)c2cc(Cl)cs2)c2cc(F)c(Cl)cc21 (stereo not given) | inactive | 
COCC(C)O (stereo not given) | inactive | 
c1ccc2c(c1)Cc1ccccc1-2 | inactive | 
O=C1OC2(c3ccccc31)c1cc(Br)c(O)c(Br)c1Oc1c2cc(Br)c(O)c1Br | inactive | 

From PubChem BioAssay (EPA / NIEHS)
